TF binding intensity data for 27 sequences are collected here from the supplement of paper PMC10681739.

The target of this assay is T1, ETS1 (UniProt P14921).
T1 sequence: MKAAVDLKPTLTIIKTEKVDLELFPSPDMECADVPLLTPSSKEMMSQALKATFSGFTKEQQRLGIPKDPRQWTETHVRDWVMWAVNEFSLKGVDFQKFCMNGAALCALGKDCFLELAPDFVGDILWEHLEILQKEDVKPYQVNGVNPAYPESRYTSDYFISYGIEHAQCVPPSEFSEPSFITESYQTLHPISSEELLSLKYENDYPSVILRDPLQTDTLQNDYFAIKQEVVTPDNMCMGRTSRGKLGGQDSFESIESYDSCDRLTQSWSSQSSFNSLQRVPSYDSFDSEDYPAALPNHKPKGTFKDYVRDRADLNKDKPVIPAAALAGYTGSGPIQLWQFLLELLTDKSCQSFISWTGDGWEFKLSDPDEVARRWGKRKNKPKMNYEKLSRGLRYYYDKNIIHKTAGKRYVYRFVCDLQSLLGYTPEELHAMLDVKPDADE
In words: TF binding intensity (PBM fluorescence), negative control probe (arbitrary fluorescence units); higher = stronger binding. As to the method: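 gcPBM negative-control 36-bp genomic probes lacking TF binding sites. Each was incubated with recombinant human ETS1 or RUNX1 alone and detected by antibody fluorescence. Values are medians over replicate spots (4 spots for the ETS1-RUNX1 arrays, 3 for the ETS1-ETS1 array). The probes sit in constant array flanks that are not printed.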
For “TTTTTTTTTTTGGTCTGTGGTTTTGGAGTTTTTGTT (protein concentration 1 nM)”, the TF binding intensity stood at 716. The value for “TAATCCCAGCACTTTGGGAATCCAAGGCAGTCAAAT (protein concentration 10 nM)” was 94.8; that for “TAGTTAAGACCTCTTAAGTCATAATAATATTGCCTA (protein concentration 10 nM)” was 102; that for “CTGGGGTGGCGCCAGCCTTATTATGACTAACCATGA (protein concentration 10 nM)” was 105.

As for “AAACAAAGTAAGCTTTTAAGGACTCTGGTCAGAAAC (protein concentration 10 nM)”, the TF binding intensity was 101.

With “GTCCCGGCTCGACTCAGTCCTCCAGCCGCCCGGGGA (protein concentration 10 nM)”, the TF binding intensity was 120. “AAATTCTGTAACCAGTGCTCTTGAGCTGCTTGCTGG (protein concentration 10 nM)” showed a TF binding intensity of 102. The value for “GGGTCTTGCCATTGAGAGGCAGGTGATGTGCTGTTT (protein concentration 10 nM)” was 132. Turning to “ACTCTAGTTTGTGATTTTTAAAACGTTTGAAAGCCA (protein concentration 10 nM)”, the TF binding intensity was determined as 124. The value for “GACATTTCGAGTAAGTGCGGTATACCAGTTAAAAAT (protein concentration 1 nM)” was 479; that for “GAAGCAAGGATAATTAACTTCTACCAGTGATCCCCA (protein concentration 10 nM)” was 124; that for “TCTGAATGCTAAGCTCATCGAAGACGCCCAGCACTT (protein concentration 10 nM)” was 123. Take “TATTTCACGCAAATAAGCAGTGACTGAGGACACAGT (protein concentration 10 nM)”: the TF binding intensity turned out to be 117. The value for “GAAATCCAGGAGAAAAATGCAGGACAGTCAGAGTAA (protein concentration 10 nM)” was 106. Turning to “CAGAGGGGGCCTCTGGGGCAGCGGTGCTGGGAGCGG (protein concentration 10 nM)”, the TF binding intensity was found to be 109. Next, “TTGTTACACTCCACGCTTTAGCTATTTGTTGCTACT (protein concentration 10 nM)”: 120; “TTCTTCCCACCGCAGGGCATCTGCACGGGCCGCTCA (protein concentration 10 nM)”: 125; “TTGGGACCAATTTGACCCACAAACCCTGAAAAAGAG (protein concentration 1 nM)”: 497. “CATCCCTCTGCCAGATGGAATTTGGAGATAAACCTC (protein concentration 10 nM)” had a TF binding intensity of 130. The value for “GAGCATCACAAGGTCAGAGGAGGGGGCGGCCAGGGT (protein concentration 10 nM)” was 240; that for “AGAGGCATGAAAACAAATGAGACTAGGATGAGTTGG (protein concentration 10 nM)” was 131. The value for “CGGACTGGGAGTTTGACCGCGTTGACGACGGCTCGC (protein concentration 1 nM)” was 446. Sequence “TGATTTCTTAAGCCAACCTCAAAAAAAAAAAAAGAG (protein concentration 1 nM)” came in with a TF binding intensity of 596. Turning to “ACCTGGCTGTCTGGCTCCTTACTTTCCACCATTTTC (protein concentration 10 nM)”, the TF binding intensity turned out to be 132.

As for “CTGGATTTCTGTACTTTGGTTGGCTTATATTACATC (protein concentration 10 nM)”, the TF binding intensity was determined as 171. “ACCTCCCACTTGGCTCCCAGGTGGGTGCAGTGAGGC (protein concentration 10 nM)” gave a TF binding intensity of 155. As for “GAAGCCAGTGAGCCAGGAGTGCTGATTGGTTAGGGA (protein concentration 10 nM)”, the TF binding intensity was 107.
